IL1B secr inh = qHTS for Inhibitors of Inflammasome Signaling: IL-1-beta AlphaLISA Primary Screen; THP-1 LPS/ATP IL-1B secretion, AlphaLISA, 16 h; stronger effect = lower value; activity change, % at 57.5 µM; actives 4.7% (n = 360,000); AID 743279, 2014; in the data active means activity change below about -50%; inconclusive means mostly about -30% to -49%
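Secreted IL-1B measured by AlphaLISA bead assay after 16 h compound exposure of THP-1 cells; compounds (final up to 57.5 uM) added 1 h before LPS (250 ng/mL) and ATP (1.25 mM) stimulation; lower signal means less secretion.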
uPA surface inh = qHTS for Inhibitors of Cell Surface uPA Generation | cell surface uPA generation assay, qHTS | Potency, µM (doses to about 38.3 µM), for inactives: top-dose activity change, negative = inhibition, usual class: inhibitors | actives 0.31% (n = 330,000); active means well fitted inhibition curve with a large enough effect; inconclusive means small, poorly fitted or top-dose-only effect; inactive means no such curve, though single readings can be large or run the other way; tested in mouse RAW 264.7 cells; further: potency means the concentration at half of the fitted maximal effect; nearly all actives have a fitted effect of over 55% in size
TDP1 cell noCPT = qHTS for Inhibitors of human tyrosyl-DNA phosphodiesterase 1 (TDP1): qHTS in cells in absence of CPT; DT40 Tdp1-/- hTDP1 cells, no CPT, ATP luminescence, 48 h; Potency, µM (doses to about 46.2 µM), for inactives: top-dose activity change, negative = growth inhibition, actives largely listed as inhibitors; actives 15% (n = 420,000); further: potency means the concentration at half of the fitted maximal effect; nearly all actives have a fitted effect of over 55% in size
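Cells were dispensed at 400 per well, compounds added by pin tool, plates incubated ≥48 hr at 37 °C, then CellTiter-Glo added for 30 min at room temperature before luminescence reading. Line: DT40 Tdp1-/- complemented with hTDP1; camptothecin omitted.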
TDP1 cell CPT = qHTS for Inhibitors of human tyrosyl-DNA phosphodiesterase 1 (TDP1): qHTS in cells in presence of CPT; Potency, µM (doses to about 46.2 µM), inactives show at the highest dose activity change, negative = growth inhibition, actives largely listed as inhibitors; chicken DT40 Tdp1-/-;hTDP1 cells + 20 nM CPT, ATP luminescence, 48 h; actives 12% (n = 420,000); further: potency means the concentration at half of the fitted maximal effect; nearly all actives have a fitted effect of over 55% in size
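Cell growth measured by CellTiter-Glo luminescence after a minimum 48 h, 37 C compound exposure with 20 nM CPT in Tdp1-knockout DT40 cells stably expressing hTDP1, seeded 400/well; qHTS titration format.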
HT1080-NT tox = qHTS for induction of synthetic lethality in tumor cells producing 2HG: qHTS for the HT-1080-NT fibrosarcoma cell line | HT-1080-NT fibrosarcoma viability, CellTiter-Glo ATP luminescence, 48 h | Potency, µM (highest dose often 46.1 µM), for inactives: top-dose activity, negative = less viability, most hits filed as cytotoxic | actives 1.6% (n = 360,000);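 further: NT is the 2HG producing partner of a matched IDH1 knockdown line; potency means the concentration at half of the fitted maximal effect; 0% = DMSO-treated cells and -100% = media-only wells without cells; nearly all actives have a fitted effect of over 55% in size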
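Viability of the 2HG-overproducing fibrosarcoma line after 48 hours of compound exposure at 37 degrees C was determined by luminescence with CellTiter-Glo, and concentration-effect curves were then fitted and categorized.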
HT1080 IDH1KD tx = qHTS for induction of synthetic lethality in tumor cells producing 2HG: qHTS for the HT-1080-IDH1KD cell line; Potency, µM (series often up to 46.1 µM), inactives show top-dose activity, negative = toxicity, most hits filed as cytotoxic; actives 2% (n = 360,000); HT-1080 IDH1 knockdown viability, ATP luminescence, 48 h;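 further: potency means the concentration at half of the fitted maximal effect; 0% = DMSO wells and -100% = cell-free medium wells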
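Knockdown cells (IDH1KD HT-1080) received compounds 2 h after plating at 750 cells/well and were kept 48 h at 37 °C in 5% FBS RPMI. A CellTiter-Glo luminescence read gave % activity for curve fitting.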
The depositor's hits bear a star; ? = inconclusive; · = no result shown; ! = not confirmed by another sample; [ ] = dose if it differs, or a comment. Compounds with a hit are over-represented: about 19% of the library has one in this group of screens. Unless noted, the call rests on the fitted dose curve; in most records, active means well fitted curve in the direction sought with a large enough effect; inconclusive means small, poorly fitted or top-dose-only effect, or another doubt; inactive means no such curve, though single readings can be large; an effect the other way counts as inactive or inconclusive. Unless noted, on the % scale 0 is the no-effect control and ±100 the full control effect.

SMILES	IL1B secr inh	uPA surface inh	TDP1 cell noCPT	TDP1 cell CPT	HT1080-NT tox	HT1080 IDH1KD tx
CC(=O)Nc1cc(-c2cccc(N)c2)cn2c(-c3ccc(C(C)=O)cc3)cnc12	8	·	10µM*	?	?	?
COc1cccc(N2CCN(C(=S)Nc3cc(C)cc(C)c3)CC2)c1	8	-1%	6.5µM*	6.5µM*	-6%	-7%
COc1cccc(Nc2ncc3nc(C)c(=O)n(C)c3n2)c1	·	·	-10%	?	·	·
c1ccc(-c2cc(-c3nnc4n3N=C(c3ccc5ccccc5c3)CS4)[nH]n2)cc1	-64*	?	?	?	?	18µM*
COc1cc(CNC(=O)Nc2cccn3nc(COCCO)nc23)cc(OC)c1OC	-6	·	2%	-15%	-1%	27%
Cc1ccc(S(=O)(=O)N2c3ccccc3OC(C(=O)OC(C)(C)C)(C(=O)OC(C)(C)C)C2CC(=O)c2ccccc2)cc1 (stereo not drawn)	-27	·	5.8µM*	6.5µM*	-4%	-11%
Cc1ccc(SCC(=O)Nc2cccc(-c3nnc(-c4ccco4)o3)c2)cc1	-14	-6%	?	18µM*	-18%	-27%
CCCC(CCC)C(N)=O	·	·	4%	-1%	·	·
C[C@@H]1CN([C@H](C)CO)C(=O)c2c(c3ccccc3n2C)-c2ccccc2CO[C@H]1CN(C)C(=O)NC1CCCCC1	21	·	26µM*	18µM*	-13%	3%
N#Cc1ccc(CSc2nc3c(c(=O)[nH]2)CCC3)cc1	·	·	-15%	-1%	·	·
CCOc1ccc(S(=O)(=O)Nc2cc(NS(=O)(=O)c3ccc(OCC)cc3)cc(C(=O)O)c2)cc1	4	0%	9%	17%	-2%	-2%
CCc1nnc(NC(=O)c2cc(Cl)ccn2)s1	53	-5%	2.6µM*	2.9µM*	-28%	?
CN(Cc1ccccc1)c1nc(-c2cccc([N+](=O)[O-])c2)nc2ccccc12	-16	-5%	18µM*	18µM*	27%	20%
CCCCNC(=O)c1cc2ccccc2s1	-11	-1%	-7%	6%	5%	4%
CC(C)Cc1nnc(NC(=O)CCC(=O)N2CCN(c3ccc([N+](=O)[O-])cc3)CC2)s1	-11	-7%	18µM*	15µM*	?	-3%
CCCCC(Nc1ncnc2ccccc12)C(=O)O (stereo not drawn)	0	·	-14%	-6%	1%	3%
CN[C@@H]1[C@@H](O)[C@@H](O[C@@H]2[C@@H](O)[C@H](O[C@H]3O[C@H](CN)[C@@H](O)[C@H](O)[C@H]3O)[C@@H](N)C[C@H]2NC(=O)C(O)CN)OC[C@]1(C)O (stereo partly drawn)	·	·	-19%	-25%	·	·
O=C(NCc1ccccc1)C(c1ccc(-c2ccccc2)cc1)N1CCN(CCN2CCOCC2)CC1 (stereo not drawn)	-20	·	21µM*	16µM*	?	?
CN(CC(=O)NCc1ccccc1Cl)S(=O)(=O)c1ccc2c(c1)n(C)c(=O)c(=O)n2C	-2	-4%	24%	2%	0%	6%
COC(=O)COc1ccc2oc(-c3ccc(OC)cc3)cc(=O)c2c1	·	·	0%	-2%	·	·
COc1ccc(-c2cc3nc(-c4ccccc4)cc(N4CCN(C(=O)c5ccoc5)CC4)n3n2)cc1	-23	·	8.2µM*	?	-13%	-13%
COC(=O)c1ccc(S(=O)(=O)NCCSc2nnc3c4ccccc4n(C)c3n2)cc1	11	·	15µM*	?	3%	-11%
Cc1ccc2occ(CN3CCOc4ccc(C(C)(O)COc5ccccc5)cc4C3)c(=O)c2c1 (stereo not drawn)	·	·	?	4%[9.04 µM]	·	·
O=C(NCCC1=CCCCC1)C1CCN(S(=O)(=O)N2CCCC2)CC1	33	7%	?	?	-7%	0%
COc1ccc(-c2nc3cnc(N4CCNCC4)nc3n(-c3ccc(OC)cc3)c2=O)cc1	·	·	?	18µM*	·	·
SMILES	IL1B secr inh	uPA surface inh	TDP1 cell noCPT	TDP1 cell CPT	HT1080-NT tox	HT1080 IDH1KD tx
O=C(O)CCCN1C(=O)/C(=C/C=C/c2ccco2)SC1=S	?	-2%	?	-22%	-17%	1%
S=c1nc(Cc2ccccc2)[nH]c2ccccc12	24	2%	?	26µM*	9%	-1%
COc1ccc(-c2csc(C(O)c3ccc(F)c(OC)c3)n2)cn1 (stereo not drawn)	-16	·	23µM*	16µM*	-24%	-29%
O=C(CCN1CCOCC1)N1CCc2c([nH]c3ccccc23)C1c1cccc(Cl)c1 (stereo not drawn)	-22	-2%	?	?	-11%	?
CCc1nc2ccc(C(=O)NCCCn3ccnc3)cn2c1N(C)Cc1cc2ccccc2s1	?	·	16µM*	?	21µM*	?
Cc1ccc2c(c1)c1c(n2CC(O)CNC2CCCCC2)CCCC1 (stereo not drawn)	-112*	?	15µM*	23µM*	21µM*	16µM*
CN(/C(=N/S(=O)(=O)c1cccs1)c1ccccc1)c1ccccc1	-12	13%	?	-3%	-4%	-6%
COc1ccc(NC(=O)CNc2ccccc2C(C)=O)cc1S(=O)(=O)N1CCOCC1	-2	19%	-22%	?	-1%[9.24 µM]	-3%
COc1cccc(CNC(=O)c2ccc(-n3c(C)cc4c3CCCC4)cc2)c1	·	·	16µM*	-83%	·	·
c1ccc(CSC2=NCCCN2)cc1	?	-2%	0%	3%	14%	3%
CC(C)c1c(C(=O)N/N=C/c2cccc(OCc3ccccc3)c2)nnn1-c1nonc1N	-84*	-3%	-26%	3%	0%	-10%
CCc1ccc(NC(=O)CNC(=O)Cn2c(C)cc3ccccc3c2=O)cc1	·	·	-2%	-1%	·	·
COc1ccc(OC)c(N(CC(=O)NCc2ccccc2)S(=O)(=O)c2ccccc2)c1	·	·	?	12µM*	·	·
COc1cccc(CNC(=O)c2ccc(-c3nc(COc4ccccc4)c(C)o3)cc2)c1	·	·	9.2µM*	15µM*	·	·
Cc1ccc(C)c(OCCSc2nc3ccccc3n2CC(=O)N2CCOCC2)c1	·	·	?	-22%	·	·
